# PubChem BioAssay (Tox21)
# Inconclusive results are not listed. Entries that show only a call come without a potency. Unmarked numbers belong to inactive results. Calls of active or inactive are those of the source. Unless noted, calls come from the whole dose curve; as a rule, active = well fitted curve in the direction sought with a large enough effect in the repeat runs; inconclusive = weak or mixed curves; inactive = no such curve, though single readings can be large; an effect the other way counts as inactive or inconclusive.
# How the values were obtained:
# [1] = qHTS assay to identify small molecule antagonists of the estrogen related receptor (ERR) signaling pathway from Tox21 library - cell viability counter screen (AID 1224834); note: nearly all actives have a fitted effect of over 30% in size; note: potency is the fitted concentration of half-maximal effect
# In short: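 ERR reporter cells were plated 6 h before compound addition, then exposed to test compounds in DMSO for 17.5 h at 37 C. Viability was read as CellTiter-Fluor fluorescence after a 30-minute incubation at 37 C.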
# [2] = molecular target: Luciferin 4-monooxygenase (Photinus pyralis) (UniProt P08659); test: qHTS assay to identify small molecule inhibitors of firefly luciferase (AID 1224835); note: series mostly up to about 120 µM; nearly all actives have a fitted effect of over 25% in size
# In short: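 Quantitative HTS format; KM concentrations of both substrates. Purified P. pyralis FLuc activity quantified from luminescence images.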
# [3] = molecular target: Nuclear receptor subfamily 1 group I member 3 (Homo sapiens) (UniProt Q14994); test: qHTS assay to identify small molecule agonists of the constitutive androstane receptor (CAR) signaling pathway (AID 1224839); note: nearly all actives have a fitted effect of over 15% in size; note: potency is the fitted concentration of half-maximal effect
# In short: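 Luminescence read-out (ONE-Glo, 30 min, room temperature) from double-stable HepG2-CYP2B6-hCAR cells exposed 24 h to 15-point compound series in presence of 0.75 uM PK11195 final.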
# [4] = qHTS assay to identify small molecule antagonists of the estrogen related receptor signaling pathway with the pleiotropic PPARgamma coactivator (PGC) from Tox21 10K library (AID 1224841; call rule not given here; note: actives are mostly falling curves and most rising ones were filed inactive; nearly all actives have a fitted effect of over 50% in size; note: potency is the fitted concentration of half-maximal effect)
# In short: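 PGC/ERR reporter cells were seeded at 2,000 cells/well and held 6 hours at 37 C/5% CO2 before pin-tool addition of compounds in DMSO. After 18 hours at 37 C, One-Glo was added and luminescence read after 30 minutes at room temperature.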
# [5] = qHTS assay to identify small molecule agonists of the estrogen related receptor signaling pathway with the pleiotropic PPARgamma coactivator (PGC) from Tox21 10K library (AID 1224842); note: nearly all actives have a fitted effect of over 15% in size
# In short: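 PGC/ERR reporter cells (NTP line) were seeded 2,000 per well, rested 6 h at 37 C/5% CO2, then pin-dosed with compounds in DMSO for 18 h at 37 C; luciferase read by One-Glo luminescence after 30 min at room temperature.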
# [6] = molecular target: Thyrotropin receptor (Homo sapiens) (UniProt P16473); test: qHTS assay to identify small molecule agonists of the thyroid stimulating hormone receptor (TSHR) signaling pathway (AID 1224843; calls by dose curve; note: nearly all actives have a fitted effect of over 45% in size)
# In short: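 Cell line HEK293 with TSHR; density 800/well. Exposure 30 min RT. Readout HTRF cAMP (cAMP-d2/anti-cAMP-cryptate), 1 h RT before reading.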
# [7] = qHTS assay to identify small molecule antagonists of the constitutive androstane receptor (CAR) signaling pathway - cell viability counter screen (AID 1224837); note: nearly all actives have a fitted effect of over 45% in size; note: potency is the fitted concentration of half-maximal effect
# In short: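 HepG2 cells stably expressing hCAR and a CYP2B6-2.2kb reporter were plated and pre-incubated 4 hr at 37 C/5% CO2, then given compounds at 15 concentrations plus 50 nM CITCO (final). After 23 hr, viability was read by CellTiter-Fluor fluorescence.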
# [8] = qHTS assay to identify small molecule antagonists of the estrogen related receptor signaling pathway with the pleiotropic PPARgamma coactivator (PGC) from Tox21 10K library - cell viability counter screen (AID 1224840; active = well fitted cell-killing curve with a large enough effect in the repeat runs, not every such curve was filed as active; note: nearly all actives have a fitted effect of over 40% in size)
# In short: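 PGC/ERR cells were seeded at 2,000 cells/well and left 6 hours at 37 C/5% CO2 before pin-tool addition of compounds in DMSO. After 17.5 hours at 37 C, CellTiter-Fluor was added and fluorescence read 30 minutes later.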
# [9] = molecular target: Nuclear receptor subfamily 1 group I member 3 (Homo sapiens) (UniProt Q14994); test: qHTS assay to identify small molecule antagonists of the constitutive androstane receptor (CAR) signaling pathway (AID 1224838); note: nearly all actives have a fitted effect of over 40% in size; note: potency is the fitted concentration of half-maximal effect
# In short: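 HepG2 cells stably co-transfected with hCAR and a CYP2B6-2.2kb luciferase reporter were seeded 4 h before compound addition at 15 concentrations. Cells were stimulated with 50 nM CITCO (final) for 24 h at 37 C; luciferase luminescence was then read.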
# [10] = qHTS assay to identify small molecule agonists of the constitutive androstane receptor (CAR) signaling pathway - cell viability counter screen (AID 1224836); note: nearly all actives have a fitted effect of over 45% in size; note: potency is the fitted concentration of half-maximal effect
# In short: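 Viability read-out: CellTiter-Fluor fluorescence after 23 h compound exposure at 37 C/5% CO2 in double-stable HepG2-CYP2B6-hCAR cells, with PK11195 present at 0.75 uM final; compounds tested in 15-point titration.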
# Thyrotropin receptor (Homo sapiens), sequence (P16473 whole entry, looked up): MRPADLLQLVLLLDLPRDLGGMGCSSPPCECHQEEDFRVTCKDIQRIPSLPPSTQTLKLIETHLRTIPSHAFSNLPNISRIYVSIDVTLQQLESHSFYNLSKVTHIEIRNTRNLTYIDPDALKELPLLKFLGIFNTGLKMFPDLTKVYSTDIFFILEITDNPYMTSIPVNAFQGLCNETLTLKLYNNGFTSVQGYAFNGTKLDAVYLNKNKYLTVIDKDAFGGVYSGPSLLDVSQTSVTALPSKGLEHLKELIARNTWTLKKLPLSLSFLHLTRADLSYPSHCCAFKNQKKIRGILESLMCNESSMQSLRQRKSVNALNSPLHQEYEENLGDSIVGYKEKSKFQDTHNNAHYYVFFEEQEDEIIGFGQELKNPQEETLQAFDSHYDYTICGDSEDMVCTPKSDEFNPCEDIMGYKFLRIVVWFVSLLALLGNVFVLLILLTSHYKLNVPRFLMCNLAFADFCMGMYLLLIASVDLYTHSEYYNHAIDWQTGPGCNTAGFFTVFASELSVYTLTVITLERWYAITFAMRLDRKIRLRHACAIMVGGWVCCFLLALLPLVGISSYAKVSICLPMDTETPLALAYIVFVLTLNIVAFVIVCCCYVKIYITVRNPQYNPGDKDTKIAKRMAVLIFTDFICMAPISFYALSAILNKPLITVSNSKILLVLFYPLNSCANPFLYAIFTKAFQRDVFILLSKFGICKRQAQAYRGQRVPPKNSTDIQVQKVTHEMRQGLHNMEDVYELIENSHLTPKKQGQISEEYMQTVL
# Nuclear receptor subfamily 1 group I member 3 (Homo sapiens), sequence (Q14994 whole entry, looked up): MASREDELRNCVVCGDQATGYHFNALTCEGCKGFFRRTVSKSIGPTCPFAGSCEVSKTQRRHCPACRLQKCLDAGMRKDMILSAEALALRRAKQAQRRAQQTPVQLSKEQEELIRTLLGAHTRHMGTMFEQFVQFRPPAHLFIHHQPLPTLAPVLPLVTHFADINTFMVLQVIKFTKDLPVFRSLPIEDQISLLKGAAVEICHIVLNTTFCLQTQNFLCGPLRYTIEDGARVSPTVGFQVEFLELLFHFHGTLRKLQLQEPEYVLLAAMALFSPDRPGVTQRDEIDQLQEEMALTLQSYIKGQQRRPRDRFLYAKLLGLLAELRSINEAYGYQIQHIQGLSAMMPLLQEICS
# Luciferin 4-monooxygenase (Photinus pyralis), sequence (P08659 whole entry, looked up): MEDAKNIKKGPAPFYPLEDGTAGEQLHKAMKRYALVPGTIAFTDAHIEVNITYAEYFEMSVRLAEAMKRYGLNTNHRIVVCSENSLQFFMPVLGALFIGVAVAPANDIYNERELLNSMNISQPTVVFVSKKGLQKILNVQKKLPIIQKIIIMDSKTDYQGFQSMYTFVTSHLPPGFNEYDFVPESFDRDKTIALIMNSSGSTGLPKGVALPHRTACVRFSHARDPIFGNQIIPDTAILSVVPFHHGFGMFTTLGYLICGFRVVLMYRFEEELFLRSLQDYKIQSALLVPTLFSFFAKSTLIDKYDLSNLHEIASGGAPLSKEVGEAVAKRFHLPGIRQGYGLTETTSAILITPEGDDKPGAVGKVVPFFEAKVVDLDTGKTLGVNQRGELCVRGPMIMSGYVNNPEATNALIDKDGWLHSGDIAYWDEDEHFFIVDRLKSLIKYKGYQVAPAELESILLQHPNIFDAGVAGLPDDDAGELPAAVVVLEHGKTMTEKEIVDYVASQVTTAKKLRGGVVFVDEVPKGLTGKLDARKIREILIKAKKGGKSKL
Structure (SMILES),Potency [1],Potency [2],Potency [3],Potency [4],Potency [5],Potency [6],Potency [7],Potency [8],Potency [9],Potency [10]
C=Cc1c(C)c2cc3[nH]c(cc4nc(cc5nc(cc1[nH]2)C(C)=C5CCC(=O)O)C(CCC(=O)O)=C4C)c(C)c3C=C,23.7 µM (active),inactive,inactive,inactive,–,–,–,–,–,–
CC(C)(C)c1cc(O)c(C(C)(C)C)cc1O,48.6 µM (active),inactive,–,–,inactive,inactive,–,–,–,–
O=C(Cl)c1ccc([N+](=O)[O-])cc1,inactive,inactive,–,–,–,inactive,inactive,inactive,–,–
CCCC(=O)OCC,inactive,inactive,inactive,–,–,inactive,inactive,–,–,–
O=C(O)/C=C/c1cnc[nH]1,inactive,inactive,inactive,–,–,inactive,inactive,–,inactive,–
CC(C)(C)c1ccc(S)cc1,inactive,inactive,–,–,–,inactive,inactive,inactive,inactive,–
CC(=O)CC(=O)c1ccccc1,inactive,inactive,inactive,inactive,–,–,–,inactive,–,–
FC(F)(F)C(F)(F)C(F)(F)C(F)(F)C(F)(F)C(F)(F)CCI,inactive,–,inactive,–,–,inactive,inactive,inactive,inactive,inactive
O=[N+]([O-])c1cc[n+]([O-])cc1,inactive,inactive,inactive,–,–,–,30.6 µM (active),–,–,–
Cn1sccc1=O,inactive,–,inactive,inactive,–,inactive,inactive,inactive,–,inactive
CN1CCN(C2=Nc3cc(Cl)ccc3Nc3ccccc32)CC1,26.6 µM (active),inactive,–,–,–,inactive,–,–,–,–
CC1=CC(=O)/C(=C(/C)O)C(=O)O1,inactive,inactive,inactive,–,–,inactive,inactive,inactive,inactive,–
Nc1nc(N)c2nc(CNc3ccc(C(=O)N[C@@H](CCC(=O)O)C(=O)O)cc3)cnc2n1,inactive,inactive,inactive,0.114 µM (active),–,inactive,inactive,–,0.0404 µM (active),–
Cc1ccc(O)c([C@H](CCN(C(C)C)C(C)C)c2ccccc2)c1,inactive,inactive,inactive,–,–,inactive,inactive,–,–,–
N#Cc1cc2ccccc2c2ccccc12,inactive,–,27.4 µM (active),–,–,–,inactive,inactive,inactive,inactive
CC(C)c1ccccc1C(C)C,inactive,–,–,–,–,–,inactive,–,–,inactive

Structure (SMILES),Potency [1],Potency [2],Potency [3],Potency [4],Potency [5],Potency [6],Potency [7],Potency [8],Potency [9],Potency [10]
O=c1[nH]cnc2ccccc12,inactive,inactive,–,–,–,inactive,inactive,–,–,–
CC(C)(C)C(=O)OCOP(=O)(COCCn1cnc2c(N)ncnc21)OCOC(=O)C(C)(C)C,inactive,inactive,–,–,–,inactive,–,inactive,–,–
CCc1nn(C2CCCCC2)c2cc(C3(C#N)CCC(C(=O)O)CC3)ccc12 (centres undefined),48.6 µM (active),inactive,inactive,–,–,inactive,–,–,inactive,–
CCCCCc1ccc(N)cc1,inactive,–,inactive,–,–,inactive,inactive,inactive,–,inactive
O=C(O)c1cccc(N(Cc2cccnc2)c2ccc(OC(F)F)c(OC(F)F)c2)c1,–,inactive,inactive,inactive,–,–,inactive,–,–,inactive
NC(N)=N/N=C/c1c(Cl)cccc1Cl,–,inactive,inactive,inactive,inactive,–,23.7 µM (active),inactive,–,23.7 µM (active)
CC(=O)N(O)CCCCCNC(=O)CCC(=O)N(O)CCCCCNC(=O)CCC(=O)N(O)CCCCCN,–,inactive,–,–,inactive,inactive,inactive,inactive,–,inactive
CCCOc1ccc2nc(NC(=O)OC)[nH]c2c1,–,inactive,inactive,–,–,inactive,inactive,inactive,–,inactive
CCCC(C)C,–,inactive,–,–,–,inactive,inactive,inactive,–,inactive
COCCCCCCCCOCCC[Si](C)(O[Si](C)(C)C)O[Si](C)(C)C,–,inactive,inactive,–,–,–,–,–,48.6 µM (active),–
Cc1cccc(Oc2ccccc2)c1,–,inactive,inactive,53.1 µM (active),inactive,inactive,inactive,inactive,inactive,inactive
CCC(C)N(C)C(=O)c1cc2ccccc2c(-c2ccccc2Cl)n1 (centres undefined),–,inactive,–,–,–,–,inactive,–,–,inactive
CC(C(=O)O)c1ccc(-c2ccccc2)c(F)c1 (centres undefined),inactive,–,inactive,–,–,–,inactive,–,–,–
CCN(CC)CCNC(C(=O)OCCC(C)C)c1ccccc1 (centres undefined),–,inactive,inactive,inactive,–,inactive,inactive,inactive,–,inactive
CCOC(=O)C1=C(C)NC(C)=C(C(=O)OC)C1c1cccc([N+](=O)[O-])c1 (centres undefined),–,inactive,inactive,–,–,inactive,inactive,inactive,inactive,inactive
CC1(C)CCC(C)(C)c2cc(NC(=O)c3ccc(C(=O)O)cc3)ccc21,inactive,–,inactive,–,–,inactive,inactive,inactive,–,–
